# Reference: PubChem BioAssay (EPA / NIEHS)
# Results filed as inconclusive are left out. Activity calls are given as the source filed them. The calls were made as follows: active = hit-call score of the fitted dose curve at least 0.9, where 1 is the maximum; inconclusive = response in the unintended direction; inactive = score below 0.9.
# Tests used:
# [1] = target: human Adenosine A1 Receptor (AdoRA1), ADORA1 (gene 134) (UniProt P30542); assay: NVS_GPCR_hAdoRA1: NovaScreen (NVS) G Protein-Coupled Receptor Assay for human Adenosine A1 Receptor (AdoRA1) (AID 2283254)
# Outline: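 Membranes from human cortical tissue were incubated with radioligand and test chemical for 1 hour, then filtered and counted. Activity was taken as signal loss relative to DMSO, screened at 25 uM in duplicate before concentration-response follow-up.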
# [2] = target: human Adenosine A2a Receptor (AdoRA2a), ADORA2A (gene 135) (UniProt P29274); assay: NVS_GPCR_hAdoRA2a: NovaScreen (NVS) G Protein-Coupled Receptor Assay for human Adenosine A2a Receptor (AdoRA2a) (AID 2283256)
# Outline: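 Compounds screened in duplicate at 25 uM, with actives followed up in concentration series, for displacement of a radioligand from HEK293-derived receptor protein. Bound counts read by filter scintillation at 1.5 hours, DMSO as baseline.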
# [3] = NVS_GPCR_bNPY_NonSelective: NovaScreen (NVS) G Protein-Coupled Receptor Assay for bovine Neuropeptide Y (NPY) Receptor, Non-selective Binding (AID 2283245)
# Outline: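 Displacement of radioligand from bovine hippocampal membrane receptors, read by filtration and scintillation counting after 1 hour. Concentration-response to a top of 50 uM followed a 25 uM duplicate primary screen. Loss of signal versus DMSO.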
# [4] = target: Beta-2 adrenergic receptor (Homo sapiens) (UniProt P07550); assay: NVS_GPCR_hAdrb2: NovaScreen (NVS) G Protein-Coupled Receptor Assay for human Adrenergic, Beta 2 Receptor (Adrb2) (AID 2283261)
# Outline: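 Compounds screened in duplicate at 25 uM, then actives in concentration series. Human beta-2 receptor from CHO material, cell-free; radioligand displacement after 1 h measured by filtration and scintillation against DMSO baseline.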
# [5] = target: human Serotonin, 5-Hydroxytryptamine Receptor 7 (5HT7), HTR7 (gene 3363) (UniProt P34969); assay: NVS_GPCR_h5HT7: NovaScreen (NVS) G Protein-Coupled Receptor Assay for human Serotonin, 5-Hydroxytryptamine Receptor 7 (5HT7) (AID 2283255);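 also: hits reduce specific radioligand binding relative to DMSO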
# Outline: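 Filter-bound radioactivity counted after 1 h, with loss of specific radioligand binding fitted against DMSO. Membrane protein came from CHO cells expressing human 5HT7. Chemicals were tested first at 25 uM in duplicate, then in concentration series if active.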
# [6] = tested on: guinea pig Muscarinic, Peripheral (Mperiperal) Receptor, Non-selective Binding, gene 100379235; assay: NVS_GPCR_gMPeripheral_NonSelective: NovaScreen (NVS) G Protein-Coupled Receptor Assay for guinea pig Muscarinic, Peripheral (Mperiperal) Receptor, Non-selective Binding (AID 2283250)
# Outline: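 Screened in duplicate at 25 uM, hits retested in concentration series to 50 uM max, using bladder membrane radioligand displacement from guinea pig. Filtration and scintillation counting 1 h post-dose, fitted relative to DMSO.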
# [7] = tested on: guinea pig Leukotriene B4 Receptor (LTB4), gene 100379538; assay: NVS_GPCR_gLTB4: NovaScreen (NVS) G Protein-Coupled Receptor Assay for guinea pig Leukotriene B4 Receptor (LTB4) (AID 2283247)
# Outline: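 Membranes from guinea pig spleen incubated 2 h with radioligand and compound; bound counts measured by filtration and scintillation. Screened first at 25 uM in duplicate, then actives titrated to a 50 uM top concentration relative to DMSO.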
# [8] = target: human Dopamine Receptor D2 (DRD2), DRD2 (gene 1813) (UniProt P14416); assay: NVS_GPCR_hDRD2s: NovaScreen (NVS) G Protein-Coupled Receptor Assay for human Dopamine Receptor D2 (DRD2) (AID 2283266)
# Outline: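 Test compound (25 uM, duplicate in the primary screen; concentration series at follow-up) competed with radioligand for human DRD2 in CHO-derived membrane protein. Filter-based scintillation counting was done 1.5 hours after dosing, with loss of signal analysed against DMSO.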
# [9] = target: guinea pig Opioid, Kappa 1 Receptor (OpiateK), OPRK1 (gene 100135587) (UniProt P41144); assay: NVS_GPCR_gOpiateK: NovaScreen (NVS) G Protein-Coupled Receptor Assay for guinea pig Opioid, Kappa 1 Receptor (OpiateK) (AID 2283252);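 also: radioligand displacement from kappa opioid receptor in guinea pig cerebellar membranes; active means reduced radioligand binding relative to DMSO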
# Outline: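 Cell-free tissue prep: guinea pig cerebellar membranes, radioligand displacement, 2 h incubation. Readout: filtration plus scintillation counting. Primary single-point 25 uM duplicate; actives retested in concentration series; DMSO negative control.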
# [10] = target: human Adrenergic, Alpha 2A Receptor (Adra2A), ADRA2A (gene 150) (UniProt P08913); assay: NVS_GPCR_hAdra2A: NovaScreen (NVS) G Protein-Coupled Receptor Assay for human Adrenergic, Alpha 2A Receptor (Adra2A) (AID 2283257)
# Outline: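 Displacement of a specific radioligand from HT29 membrane protein was counted by filter scintillation after 1 h. Compounds were screened in duplicate at 25 uM, and actives were retested in concentration series. Fitting was positive-direction against DMSO.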
# [11] = target: human Dopamine Receptor D4.4 (DRD4.4), DRD4 (gene 1815) (UniProt P21917); assay: NVS_GPCR_hDRD4.4: NovaScreen (NVS) G Protein-Coupled Receptor Assay for human Dopamine Receptor D4.4 (DRD4.4) (AID 2283264)
# Outline: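 Filter-binding assay with a tritiated or iodinated ligand, cell-free receptor prepared from CHO, 1 hour. Loss of bound radioactivity versus DMSO; single 25 uM duplicate screen, then concentration-response for actives.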
# [12] = target: human Adrenergic, Beta 1 Receptor (Adrb1), ADRB1 (gene 153) (UniProt P08588); assay: NVS_GPCR_hAdrb1: NovaScreen (NVS) G Protein-Coupled Receptor Assay for human Adrenergic, Beta 1 Receptor (Adrb1) (AID 2283258)
# Outline: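 Membranes/protein extracted from human neuroepithelioma cells, radioligand competition binding read by filtration and scintillation 2 h post-dose. Single 25 uM duplicate screen, then concentration-response follow-up; DMSO as negative control.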
# [13] = target: human Adrenergic, Alpha 2c Receptor (Adra2C), ADRA2C (gene 152) (UniProt P18825); assay: NVS_GPCR_hAdra2C: NovaScreen (NVS) G Protein-Coupled Receptor Assay for human Adrenergic, Alpha 2c Receptor (Adra2C) (AID 2283259)
# Outline: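 Screened first in duplicate at 25 uM, with actives then run as concentration series. Membranes from Sf9 cells were exposed for 1 h, and displacement of radioligand was counted after filtration, using DMSO as baseline.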
# [14] = target: D(1A) dopamine receptor (Homo sapiens) (UniProt P21728); assay: NVS_GPCR_hDRD1: NovaScreen (NVS) G Protein-Coupled Receptor Assay for human Dopamine Receptor D1 (DRD1) (AID 2283269)
# Outline: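 Cell-free radioligand binding to human DRD1 from HEK293 membranes, read 1 h after dosing by filter-based scintillation counting. Loss of signal versus DMSO baseline marks displacement. Primary screen at 25 uM single concentration in duplicate; actives followed up in concentration series.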
# [15] = target: human Serotonin, 5-Hydroxytryptamine Receptor 6 (5HT6), HTR6 (gene 3362) (UniProt P50406); assay: NVS_GPCR_h5HT6: NovaScreen (NVS) G Protein-Coupled Receptor Assay for human Serotonin, 5-Hydroxytryptamine Receptor 6 (5HT6) (AID 2283253)
# Outline: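 Filter scintillation counting of radioligand displacement from HEK293-expressed 5HT6, 1 hour post-dose, with loss of signal relative to DMSO. Single 25 uM duplicates first, with concentration series for confirmation.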
# [16] = tested on: bovine Histamine 1 Receptor (H1), gene 281231; assay: NVS_GPCR_bH1: NovaScreen (NVS) G Protein-Coupled Receptor Assay for bovine Histamine 1 Receptor (H1) (AID 2283246)
# Outline: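 Hits from a 25 uM duplicate primary screen were retested in concentration series (top 50 uM); binding measured as scintillation-counted displacement of radioligand from bovine cerebellar membranes after 1 h, normalised to DMSO.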
# [17] = target: human Histamine 1 Receptor (H1), HRH1 (gene 3269) (UniProt P35367); assay: NVS_GPCR_hH1: NovaScreen (NVS) G Protein-Coupled Receptor Assay for human Histamine 1 Receptor (H1) (AID 2283268)
# Outline: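 Filter-based scintillation detection of radioligand binding to human H1, 1 h incubation; chemicals screened in duplicate at 25 uM, then concentration-response; signal loss relative to DMSO taken as activity.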
# [18] = target: human Serotonin, 5-Hydroxytryptamine Receptor 2A (5HT2A), HTR2A (gene 3356) (UniProt P28223); assay: NVS_GPCR_h5HT2A: NovaScreen (NVS) G Protein-Coupled Receptor Assay for human Serotonin, 5-Hydroxytryptamine Receptor 2A (5HT2A) (AID 2283249)
# Outline: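 Radioligand displacement on human cortex tissue extract, counted by filtration and scintillation 1.5 h post-dosing. Initial single-concentration screen at 25 uM in duplicate, concentration series in follow-up; DMSO as baseline.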
# [19] = target: Type-1 angiotensin II receptor (Homo sapiens) (UniProt P30556); assay: NVS_GPCR_hAT1: NovaScreen (NVS) G Protein-Coupled Receptor Assay for human Angiotensin II receptor type 1 (AT1) (AID 2283263)
# Outline: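 Hits from a 25 uM duplicate screen (threshold e.g. 30% inhibition) were run in concentration-response with 50 uM top concentration. Displacement of specific radioligand from KAN-TS membrane preparations measured after 3 h by filter scintillation, DMSO as baseline.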
# Sequence of human Adrenergic, Alpha 2c Receptor (Adra2C), ADRA2C (gene 152) (P18825 whole entry, looked up): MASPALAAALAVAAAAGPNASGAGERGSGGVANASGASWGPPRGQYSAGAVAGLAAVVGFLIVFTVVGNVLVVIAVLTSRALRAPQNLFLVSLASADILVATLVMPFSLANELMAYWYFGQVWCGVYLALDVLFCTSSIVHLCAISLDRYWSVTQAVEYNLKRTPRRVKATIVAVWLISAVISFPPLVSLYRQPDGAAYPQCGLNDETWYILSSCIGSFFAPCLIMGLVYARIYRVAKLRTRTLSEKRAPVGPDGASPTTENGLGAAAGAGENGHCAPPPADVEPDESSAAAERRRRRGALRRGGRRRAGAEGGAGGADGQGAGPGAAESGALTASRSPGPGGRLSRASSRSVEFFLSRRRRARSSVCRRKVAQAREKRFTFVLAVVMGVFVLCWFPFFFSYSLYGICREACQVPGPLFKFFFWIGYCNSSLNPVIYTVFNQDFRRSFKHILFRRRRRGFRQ
# Sequence of guinea pig Opioid, Kappa 1 Receptor (OpiateK), OPRK1 (gene 100135587) (P41144 whole entry, looked up): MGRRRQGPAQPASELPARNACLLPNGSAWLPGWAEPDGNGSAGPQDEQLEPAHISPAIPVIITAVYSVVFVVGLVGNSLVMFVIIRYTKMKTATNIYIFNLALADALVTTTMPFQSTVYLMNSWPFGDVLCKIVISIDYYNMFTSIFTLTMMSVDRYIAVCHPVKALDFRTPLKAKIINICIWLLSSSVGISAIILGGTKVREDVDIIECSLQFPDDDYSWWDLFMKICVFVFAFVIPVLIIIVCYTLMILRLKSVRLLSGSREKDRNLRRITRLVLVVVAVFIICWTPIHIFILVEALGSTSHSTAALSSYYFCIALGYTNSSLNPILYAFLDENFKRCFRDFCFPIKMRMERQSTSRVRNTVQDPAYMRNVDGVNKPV
# Sequence of D(1A) dopamine receptor (Homo sapiens) (P21728 whole entry, looked up): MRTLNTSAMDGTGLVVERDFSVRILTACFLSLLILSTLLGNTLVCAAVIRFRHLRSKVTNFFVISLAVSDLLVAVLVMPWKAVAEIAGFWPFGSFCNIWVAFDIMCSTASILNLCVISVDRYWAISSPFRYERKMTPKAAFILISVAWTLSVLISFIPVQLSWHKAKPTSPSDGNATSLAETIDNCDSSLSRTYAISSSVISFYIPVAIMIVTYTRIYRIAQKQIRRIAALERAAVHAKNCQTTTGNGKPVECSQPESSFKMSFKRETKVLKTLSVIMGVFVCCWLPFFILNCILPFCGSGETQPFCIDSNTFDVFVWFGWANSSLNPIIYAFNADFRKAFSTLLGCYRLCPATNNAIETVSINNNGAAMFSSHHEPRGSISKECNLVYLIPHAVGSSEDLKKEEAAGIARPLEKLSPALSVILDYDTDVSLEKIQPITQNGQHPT
# Sequence of human Dopamine Receptor D2 (DRD2), DRD2 (gene 1813) (P14416 whole entry, looked up): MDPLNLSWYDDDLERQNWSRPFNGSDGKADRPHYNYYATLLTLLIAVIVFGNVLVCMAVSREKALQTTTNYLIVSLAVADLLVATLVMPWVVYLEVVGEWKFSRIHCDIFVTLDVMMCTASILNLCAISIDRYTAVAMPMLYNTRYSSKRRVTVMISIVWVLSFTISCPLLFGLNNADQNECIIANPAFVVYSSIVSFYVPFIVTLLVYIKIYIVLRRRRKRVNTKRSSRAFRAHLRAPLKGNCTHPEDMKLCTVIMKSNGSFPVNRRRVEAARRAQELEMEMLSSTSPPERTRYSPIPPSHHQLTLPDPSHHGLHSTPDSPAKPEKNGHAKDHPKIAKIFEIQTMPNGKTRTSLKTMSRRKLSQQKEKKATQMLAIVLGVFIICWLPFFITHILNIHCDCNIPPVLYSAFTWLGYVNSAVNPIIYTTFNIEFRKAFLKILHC
# Sequence of human Adenosine A1 Receptor (AdoRA1), ADORA1 (gene 134) (P30542 whole entry, looked up): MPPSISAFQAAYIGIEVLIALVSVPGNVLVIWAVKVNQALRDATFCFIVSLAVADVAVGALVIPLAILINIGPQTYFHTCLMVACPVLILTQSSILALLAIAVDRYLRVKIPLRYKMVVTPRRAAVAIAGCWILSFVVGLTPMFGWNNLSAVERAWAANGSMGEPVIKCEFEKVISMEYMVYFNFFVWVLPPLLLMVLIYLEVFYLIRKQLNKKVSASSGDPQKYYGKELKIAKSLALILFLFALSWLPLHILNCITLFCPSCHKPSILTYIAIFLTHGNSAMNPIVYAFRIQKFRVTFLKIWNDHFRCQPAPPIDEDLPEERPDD
# Sequence of human Serotonin, 5-Hydroxytryptamine Receptor 7 (5HT7), HTR7 (gene 3363) (P34969 whole entry, looked up): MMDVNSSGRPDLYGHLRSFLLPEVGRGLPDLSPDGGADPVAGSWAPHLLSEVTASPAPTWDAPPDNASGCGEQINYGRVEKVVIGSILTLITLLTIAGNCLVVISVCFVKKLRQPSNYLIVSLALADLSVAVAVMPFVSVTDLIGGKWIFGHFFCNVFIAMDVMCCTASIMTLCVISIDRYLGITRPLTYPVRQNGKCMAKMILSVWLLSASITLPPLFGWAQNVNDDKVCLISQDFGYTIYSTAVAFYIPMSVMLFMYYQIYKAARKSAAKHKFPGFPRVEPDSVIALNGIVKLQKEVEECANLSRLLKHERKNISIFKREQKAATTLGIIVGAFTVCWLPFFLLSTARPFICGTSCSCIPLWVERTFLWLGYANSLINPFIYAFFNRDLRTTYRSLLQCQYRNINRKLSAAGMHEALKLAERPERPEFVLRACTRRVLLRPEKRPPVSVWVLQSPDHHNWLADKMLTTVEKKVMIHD
# Sequence of human Serotonin, 5-Hydroxytryptamine Receptor 6 (5HT6), HTR6 (gene 3362) (P50406 whole entry, looked up): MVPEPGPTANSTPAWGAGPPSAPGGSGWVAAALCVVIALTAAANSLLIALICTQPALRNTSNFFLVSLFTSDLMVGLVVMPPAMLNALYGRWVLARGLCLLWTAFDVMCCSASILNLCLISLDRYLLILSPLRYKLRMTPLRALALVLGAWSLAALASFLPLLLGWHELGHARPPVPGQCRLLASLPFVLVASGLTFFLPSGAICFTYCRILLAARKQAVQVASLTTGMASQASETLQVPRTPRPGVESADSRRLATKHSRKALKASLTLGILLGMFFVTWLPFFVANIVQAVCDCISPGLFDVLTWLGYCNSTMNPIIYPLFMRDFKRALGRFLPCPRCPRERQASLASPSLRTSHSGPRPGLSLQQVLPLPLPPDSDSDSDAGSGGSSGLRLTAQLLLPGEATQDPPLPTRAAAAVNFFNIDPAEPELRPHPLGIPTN
# Sequence of human Adenosine A2a Receptor (AdoRA2a), ADORA2A (gene 135) (P29274 whole entry, looked up): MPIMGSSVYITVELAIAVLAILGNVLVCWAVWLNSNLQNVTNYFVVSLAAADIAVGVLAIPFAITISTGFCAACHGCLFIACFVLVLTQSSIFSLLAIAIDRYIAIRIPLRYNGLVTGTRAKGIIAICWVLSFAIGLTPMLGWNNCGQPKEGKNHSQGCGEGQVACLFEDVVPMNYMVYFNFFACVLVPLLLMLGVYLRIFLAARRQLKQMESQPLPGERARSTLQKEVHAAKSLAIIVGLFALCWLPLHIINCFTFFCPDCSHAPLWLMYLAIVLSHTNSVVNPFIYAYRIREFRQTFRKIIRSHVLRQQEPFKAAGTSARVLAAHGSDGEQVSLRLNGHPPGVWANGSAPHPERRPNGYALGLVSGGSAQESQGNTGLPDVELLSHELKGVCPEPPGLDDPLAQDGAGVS
# Sequence of Beta-2 adrenergic receptor (Homo sapiens) (P07550 whole entry, looked up): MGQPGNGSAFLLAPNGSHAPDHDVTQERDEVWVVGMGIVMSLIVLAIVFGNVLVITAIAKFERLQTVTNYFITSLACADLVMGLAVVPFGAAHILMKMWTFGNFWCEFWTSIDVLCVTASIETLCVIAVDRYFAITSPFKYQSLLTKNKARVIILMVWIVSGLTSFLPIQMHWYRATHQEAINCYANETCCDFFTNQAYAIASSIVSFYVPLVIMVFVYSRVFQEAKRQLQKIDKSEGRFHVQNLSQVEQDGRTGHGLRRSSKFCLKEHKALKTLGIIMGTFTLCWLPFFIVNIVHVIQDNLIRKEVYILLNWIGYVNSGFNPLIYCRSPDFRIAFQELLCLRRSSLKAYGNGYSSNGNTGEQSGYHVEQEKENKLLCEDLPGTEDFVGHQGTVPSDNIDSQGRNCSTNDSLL
# Sequence of human Adrenergic, Beta 1 Receptor (Adrb1), ADRB1 (gene 153) (P08588 whole entry, looked up): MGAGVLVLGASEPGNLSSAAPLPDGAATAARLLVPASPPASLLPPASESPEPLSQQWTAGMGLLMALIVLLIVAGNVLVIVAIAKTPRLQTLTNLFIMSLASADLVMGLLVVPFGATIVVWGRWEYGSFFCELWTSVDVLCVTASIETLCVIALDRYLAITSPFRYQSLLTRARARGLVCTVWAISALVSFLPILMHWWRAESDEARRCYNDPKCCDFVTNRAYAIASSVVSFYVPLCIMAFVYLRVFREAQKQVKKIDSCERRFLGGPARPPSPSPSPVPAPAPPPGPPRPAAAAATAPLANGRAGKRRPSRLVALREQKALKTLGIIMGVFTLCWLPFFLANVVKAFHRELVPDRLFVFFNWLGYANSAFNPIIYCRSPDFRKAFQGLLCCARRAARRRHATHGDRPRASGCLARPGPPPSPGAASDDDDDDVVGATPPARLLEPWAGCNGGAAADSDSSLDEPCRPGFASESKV
# Sequence of Type-1 angiotensin II receptor (Homo sapiens) (P30556 whole entry, looked up): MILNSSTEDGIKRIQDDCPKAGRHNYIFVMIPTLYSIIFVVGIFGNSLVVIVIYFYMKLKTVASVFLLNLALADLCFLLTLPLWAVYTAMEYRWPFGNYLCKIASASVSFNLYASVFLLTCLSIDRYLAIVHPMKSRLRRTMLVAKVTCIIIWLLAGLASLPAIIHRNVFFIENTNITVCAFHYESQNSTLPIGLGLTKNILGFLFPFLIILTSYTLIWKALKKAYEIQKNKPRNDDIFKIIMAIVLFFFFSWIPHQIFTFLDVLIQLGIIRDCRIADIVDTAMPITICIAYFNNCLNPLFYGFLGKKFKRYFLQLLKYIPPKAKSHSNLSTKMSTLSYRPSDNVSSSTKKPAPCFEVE
structure (smiles),measurement,setting,value
Nc1cnn(-c2ccccc2)c(=O)c1Cl,AC50,[1],8.18 µM (active)
same,AC50,[2],32.6 µM (active)
CCOP(=S)(OCC)Oc1nc(Cl)n(C(C)C)n1,outcome,[3],inactive
same,AC50,[1],8.95 µM (active)
COC(=O)NS(=O)(=O)c1ccc(N)cc1,outcome,[4],inactive
CC1(C)C(C(=O)OC(C#N)c2cccc(Oc3ccccc3)c2)C1(C)C (centres undefined),AC50,[5],25 µM (active)
COP(=O)(OC)O/C(C)=C/C(=O)N(C)C,outcome,[6],inactive
C=C(C)CN(CC)c1c([N+](=O)[O-])cc(C(F)(F)F)cc1[N+](=O)[O-],outcome,[7],inactive
OC(c1ccc(Cl)cc1)(c1ccc(Cl)cc1)C(Cl)(Cl)Cl,outcome,[5],inactive
same,outcome,[8],inactive
COCC(C)N(C(=O)CCl)c1c(C)csc1C (centres undefined),AC50,[9],15.5 µM (active)
CCCN(CC)CC1COC2(CCC(C(C)(C)C)CC2)O1 (centres undefined),outcome,[6],inactive
same,AC50,[9],14.3 µM (active)
same,AC50,[5],8 µM (active)
same,AC50,[10],3.99 µM (active)
same,AC50,[11],7.95 µM (active)
same,outcome,[8],inactive
CC(C)=CC1C(C(=O)OCc2coc(Cc3ccccc3)c2)C1(C)C (centres undefined),AC50,[7],6.5 µM (active)
same,outcome,[5],inactive
same,AC50,[12],25 µM (active)
same,AC50,[13],25 µM (active)
same,AC50,[14],11.5 µM (active)
Nc1c(Cl)c(F)nc(OCC(=O)O)c1Cl,outcome,[13],inactive
CC1(C)CON(Cc2ccccc2Cl)C1=O,outcome,[13],inactive
CCCCC(O)(Cn1cncn1)c1ccc(Cl)cc1Cl (centres undefined),AC50,[9],17.8 µM (active)
same,outcome,[15],inactive
same,AC50,[5],16.6 µM (active)
CCC(C)n1c(=O)[nH]c(C)c(Br)c1=O (centres undefined),outcome,[16],inactive
same,AC50,[1],15.2 µM (active)
same,AC50,[5],14 µM (active)
same,outcome,[17],inactive
CCOc1cc(C(C)(C)C)ccc1C1COC(c2c(F)cccc2F)=N1 (centres undefined),outcome,[1],inactive
same,outcome,[14],inactive
O=C1C2CC=CCC2C(=O)N1SC(Cl)(Cl)Cl (centres undefined),outcome,[18],inactive
same,outcome,[6],inactive
same,AC50,[5],4.95 µM (active)
same,AC50,[19],13.4 µM (active)
same,AC50,[8],25 µM (active)
same,AC50,[14],9.65 µM (active)
